ssDAF12 agonist: S. stercoralis DAF-12 nuclear receptor activators, primary screen, cell-based, luminescence, HEK293, GRIP1 co-expression, lit1-tk-luc; Nuclear hormone receptor DAF-12 (Strongyloides stercoralis); HEK293 ssDAF-12/GRIP1 lit1-tk-luc reporter; % of 3 µM dafachronic acid response; activation, % at 6.8 µM; hit rate 1% among 370,000; AID 652126, 2013;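 active = activation above the mean over all tested compounds plus 3 SD, cut at about 0.9% in these data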;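 note: 0% = DMSO-only wells and 100% = 3 µM delta7-dafachronic acid wells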
DAX1 inh-1: DAX1 (NR0B1) inhibitors, primary screen, cell-based, HEK293, Gal4-DAX1, luciferase luminescence | HEK293 Gal4-DAX1 luciferase reporter | inhibition, % at 6.75 µM | hit rate 0.99% among 340,000 | AID 504766, 2011;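 active = inhibition above the mean over all tested compounds plus 3 SD, cut at about 4.2% in these data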;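 note: 0% = DAX1-transfected cells with DMSO and 100% = empty-vector control cells with DMSO; inhibition shows as a rise in luminescence from relieved DAX1 repression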
Target sequence (P51843 207-470 limits assumed): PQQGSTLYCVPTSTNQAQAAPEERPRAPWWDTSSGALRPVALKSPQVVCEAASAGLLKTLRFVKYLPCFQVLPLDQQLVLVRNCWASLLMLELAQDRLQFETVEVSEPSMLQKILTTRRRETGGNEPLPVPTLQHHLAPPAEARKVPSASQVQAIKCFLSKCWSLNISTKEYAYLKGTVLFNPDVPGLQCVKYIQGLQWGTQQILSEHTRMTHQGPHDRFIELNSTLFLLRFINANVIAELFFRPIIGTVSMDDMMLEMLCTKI
hgDAF12 agonist: H. glycines DAF-12 receptor agonists, primary screen, cell-based, luminescence, HEK293, GAL4 fusion, UAS-luciferase | Nuclear hormone receptor DAF-12 (Heterodera glycines), GAL4 fusion | HEK293 GAL4-hgDAF12 UAS-luciferase reporter, agonist luminescence; normalized to butyrate control | activation, % at 6.8 µM | hit rate 1.8% among 370,000;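 active = activation above a cutoff set at the mean of all screened compounds plus 3 SD, cut at about 10% in these data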;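 note: 0% = DMSO wells and 100% = sodium butyrate wells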
DAX1 inh-2: DAX1 (NR0B1) inhibitors on StAR promoter, primary screen, cell-based, luminescence, SF-1 (NR5A1), full-length DAX-1. HEK293T StAR-luciferase reporter, SF-1/DAX-1 repression relief. inhibition, % at 6.8 µM. hit rate 1.1% among 370,000;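 active = inhibition above the mean over all tested compounds plus 3 SD, cut at about 3.6% in these data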;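 note: 0% = DAX-1 cells with DMSO and 100% = cells lacking DAX-1 with DMSO; higher inhibition means more luminescence from relief of DAX-1 repression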
hcDAF-12 act: H. contortus DAF-12 nuclear receptor activators, primary screen, cell-based, luminescence, HEK293, lit1-tk-luc reporter. HEK293 hcDAF-12 lit1-tk-luc reporter; 0% DMSO, 100% Δ7-dafachronic acid. activation, % at 6.8 µM. hit rate 1.4% among 370,000;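 active = activation above the mean of all tested compounds plus 3 SD, cut at about 5.5% in these data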;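 note: 100% = response to 3 µM Δ7-dafachronic acid high control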
* hit, by the source's call; x = not tested or not shown. Shown are actives, neighbours in structure and some others; about 4.1% of the full set was active somewhere.

SMILES | ssDAF12 agonist | DAX1 inh-1 | hgDAF12 agonist | DAX1 inh-2 | hcDAF-12 act
Cc1sc(N)nc1-c1ccc2c(c1)OCCO2 | -1 | -1 | 2 | 1 | 1
Cc1ccc2[nH]c(C(=O)O)c(NC(=O)[C@@H]3C[C@@H]3c3ccccc3)c2c1 | 2.5* | 1 | 2 | 0 | 3
COC(=O)C1CN(Cc2ccc(F)cc2)CCS(=O)(=O)N1Cc1cn(CCOC(C)=O)nn1 (stereo unspecified) | -2 | x | 0 | 0 | 2
CCOc1ccc(CCNC(=O)c2cc(-c3ccccc3)c(N3CCOCC3)s2)cc1OC | -2 | x | -5 | -4 | -6
CCCNC(=O)C[C@@H]1C[C@H]2c3cc(NC(=O)c4ccc5c(c4)OCO5)ccc3O[C@H]2[C@@H](CO)O1 | -1 | 2 | 0 | 0 | 0
CC1(C)CC2(OC2c2ccccc2[N+](=O)[O-])C(=O)c2ccccc21 (stereo unspecified) | -1 | 0 | 2 | 1 | -2
CC1CCCN(C(C(=O)Nc2ccc3c(c2)OCO3)c2ccccc2)C1 (stereo unspecified) | 0 | 0 | 6 | 1 | 6.3*
COc1ccccc1NC(=O)COc1ccccc1 | -1 | 3 | 4 | 1 | 5
Cc1ccc(-c2csc(-c3ccncc3)n2)cc1 | -1 | 1 | 11* | 0 | 4
O=C(Nc1ccc2c(c1)OCCO2)c1c(F)cccc1F | x | 2 | x | x | x
COc1cc(NC(=O)CSc2nnc3c(C)cc4cc(C)cc(C)c4n23)c(C(=O)O)cc1OC | 0 | -1 | 11* | 0 | 1
Cc1ccc(C(=O)/C=C/Nc2ccc3c(c2)OCO3)cc1 | 1.6* | 1 | 2 | 1 | 1
CN1CCCC1CCNc1ccc2oc3ccccc3c(=O)c2c1 (stereo unspecified) | 0 | x | 8 | 2 | 3
O=C(NCC1(N2CCCCC2)CCCCC1)c1ccc(S(=O)(=O)N2CCCC2)cc1 | -2 | 3 | 2 | 3 | 0
O=c1c(O)c(-c2ccc(O)c(O)c2)oc2cc(O)cc(O)c12 | -1 | 2 | 12* | 1 | -2
C=CCN1C(=O)[C@@H](CC(=O)NCC23CC4CC(CC(C4)C2)C3)[C@]2(C(=O)OCC)CCCCC/C=C/12 | -1 | x | 2 | -1 | 2
CC(On1nnc2ccc(S(=O)(=O)N3CCOCC3)cc21)C(=O)Nc1ccccc1F (stereo unspecified) | -1 | 5.0* | 0 | 1 | 0
CC(CN1CCCCC1)OC(=O)c1ccc2c(c1)OCCO2 (stereo unspecified) | 0 | 0 | 7 | 1 | 4
Cc1[nH]c2ccccc2c1CC(=O)Nc1ccc(Nc2cccnc2)c(Br)c1 | 0 | x | 2 | -2 | 2
COc1cccc(-c2cc3nc4c(c(NCC(C)(C)CN(C)C)n3n2)CCCC4)c1 | -2 | 4.3* | 6 | 2 | 0
CCCCN(C)C(=O)c1sc(=O)n(Cc2ccccc2C#N)c1C | -1 | x | 1 | 1 | -2
CCN=C1S/C(=C/c2cc(C)n(-c3ccc(Cl)cc3F)c2C)C(=O)N1CC | -2 | x | -1 | x | -4
Cc1cc(NC(=O)Nc2ccc(Cl)cc2)no1 | -1 | 4.8* | 2 | 1 | 2
O=C(O)c1ccc(N=Nc2c(O)[nH]c3ccc(Br)cc23)cc1 | 0 | 3 | 11* | 1 | 5
c1ccc(CCNc2nc3ccccc3s2)cc1 | -1 | 2 | 5 | 0 | 1
SMILES | ssDAF12 agonist | DAX1 inh-1 | hgDAF12 agonist | DAX1 inh-2 | hcDAF-12 act
CCn1c(SCc2c(F)cccc2F)nc2sc3c(c2c1=O)CCCC3 | -1 | x | 3 | 1 | -1
O=C(NCc1cc(Cl)cc(Cl)c1)c1ccc2sc([C@@H]3O[C@H](CO)[C@H](O)[C@H](O)[C@H]3O)nc2c1 | -1 | x | 0 | 0 | 1
CC(=O)Nc1ccc(Nc2nc(C)nc3c2oc2ccccc23)cc1 | -2 | -1 | -4 | 0 | 0
CCCN(CCC)C(=O)Cn1c2ccccc2c2nc(=O)cc(C)n21 | 1.1* | -1 | -1 | 1 | 4
CCOC(=O)C1=NOC2(C1)C(=O)Nc1c(Cl)cccc12 (stereo unspecified) | 0 | x | 5 | 0 | 5.7*
Clc1ccc(C=Cc2ccccn2)cc1 | 1 | 3 | 13* | 3 | 6
Cc1ccc(C2=CSC3=NCCN23)cc1 | 1.9* | 1 | 0 | 0 | 0
COc1ccc(N2CC(=O)N(c3ccccc3)C2=S)cc1 | 0 | 0 | 12* | 2 | 4
c1ccc(CNc2nc(-c3cccnc3)cs2)cc1 | -1 | 1 | 11* | 0 | 0
CCc1ccccc1NC(=O)CSc1n[nH]c(C)c1[N+](=O)[O-] | -1 | 5.3* | -2 | 0 | -2
CC(C)NC(=S)NC(=O)c1ccc(Cl)cc1Cl | 0 | -1 | 4 | 1 | 5.7*
CC(=NN(Cc1ccccc1)c1ccccc1)c1ccccc1 | -1 | 4.5* | 2 | 0 | 1
O=C(/C=C/c1ccccc1)NCC1(c2ccccc2)CCOCC1 | -1 | 5.0* | -1 | 0 | 0
Cc1cc(Cl)ccc1NC(=S)NCc1ccccc1 | -1 | 0 | 0 | 0 | -1
COc1ccc(S(=O)(=O)NCC2CCCN(Cc3cccnc3)C2)cc1 (stereo unspecified) | -2 | 4.3* | -3 | 0 | -1
O=C(N/N=C/c1cn(-c2ccccc2)nc1-c1cccnc1)c1cccnc1 | -2 | 0 | -1 | -2 | -2
CC1CCCCN1S(=O)(=O)c1coc(C(N)=O)c1 (stereo unspecified) | -1 | 2 | 0 | 0 | -1
Nc1ccc2nc(COc3ccccc3)[nH]c2c1 | 0 | -1 | 10 | 1 | 6.5*
C/C(=N/NC(=O)c1sc(NS(=O)(=O)c2ccccc2)nc1C)c1ccccc1 | -1 | 5.6* | 0 | 0 | -1
CCOC(=O)c1[nH]c2ccc(Br)cc2c1NC(=O)CCN1CCC(C)CC1 | 0 | 0 | 0 | -1 | -1
CC1(C(=O)Nc2ccc3c(c2)OCCO3)CCC(=O)N1CCOc1ccccc1 (stereo unspecified) | -1 | x | -1 | 0 | -2
O=C(Nc1cccc(Cl)c1Cl)c1csc([C@@H]2O[C@H](CO)[C@@H](O)[C@H]2O)n1 | -1 | x | 7 | 2 | 0
CC(C)c1ccc(NC(=O)Nc2cc3sccc3n2C)cc1 | 1 | 0 | 3 | 0 | 6.0*
COC(=O)c1ccc(NC(=O)CSc2ccccc2)cc1 | 0 | 7.4* | 5 | 2 | 1

Source: PubChem
